# Records with an inconclusive call do not appear. Activity calls are given as the source filed them. Calls come from the whole dose curve.
# Assay: VSV-G qHTS counterscreen for inhibitors of MERS-S pseudo-typed particle cell entry
# Details: VSV-G pseudotyped particle cell entry, luciferase counterscreen; series mostly up to 57.1 µM
Compound,Potency,"activity, negative = inhibition"
CN(C)[C@@H](CCOc1cccc2ccccc12)c1ccccc1,21.5 µM (active),–
COc1cc2c(cc1Cc1cccc(Cl)c1F)c(=O)c(C(=O)O)cn2[C@H](CO)C(C)C,0.192 µM (active),–
C[n+]1c2cc(N)ccc2cc2ccc(N)cc21 (tested in a mixture with another compound),1.71 µM (active),–
CC(C)C(=O)Oc1ccc(CO)cc1[C@H](CCN(C(C)C)C(C)C)c1ccccc1,21.5 µM (active),–
COc1ccc(Cc2nccc3cc(OC)c(OC)cc23)cc1OC,3.04 µM (active),–
N#CC(c1ccc(Cl)cc1)c1c(Cl)cc(-n2ncc(=O)[nH]c2=O)cc1Cl (stereo not given),3.83 µM (active),–
Cc1ccc(NC(=O)c2ccc(CN3CCN(C)CC3)cc2)cc1Nc1nccc(-c2cccnc2)n1,17.1 µM (active),–
O=C(Nc1ccc([N+](=O)[O-])cc1Cl)c1cc(Cl)ccc1O,0.607 µM (active),–
CC(C)(C)c1ccc(C(=O)CCCN2CCC(OC(c3ccccc3)c3ccccc3)CC2)cc1,8.57 µM (active),–
COc1cccc2c1C(=O)c1c(O)c3c(c(O)c1C2=O)C[C@@](O)(C(=O)CO)CC3OC1CC(N2CCOC(OC)C2)C(O)C(C)O1 (stereo not given in full),0.152 µM (active),–
COc1ccc2cc3[n+](cc2c1OC)CCc1cc2c(cc1-3)OCO2,8.57 µM (active),–
CCCCc1oc2ccccc2c1C(=O)c1cc(I)c(OCCN(CC)CC)c(I)c1,24.1 µM (active),–
CCCCCCCCCCCC[n+]1ccc2ccccc2c1,1.52 µM (active),–
C[C@@H]1CCO[C@H]2Cn3cc(C(=O)NCc4ccc(F)cc4F)c(=O)c(O)c3C(=O)N12,0.0015 µM (active),–
Cc1cn([C@H]2C[C@H](N=[N+]=[N-])[C@@H](CO)O2)c(=O)[nH]c1=O,0.304 µM (active),–
COc1cc(NS(C)(=O)=O)ccc1Nc1c2ccccc2nc2ccccc12,0.764 µM (active),–
CC[C@@]1(O)C(=O)OCc2c1cc1n(c2=O)Cc2c-1nc1ccccc1c2/C=N/OC(C)(C)C,0.0108 µM (active),–
CC[C@@H]([C@H](C)O)n1ncn(-c2ccc(N3CCN(c4ccc(OC[C@@H]5CO[C@@](Cn6cncn6)(c6ccc(F)cc6F)C5)cc4)CC3)cc2)c1=O,6.81 µM (active),–
CC(C)OC(=O)[C@H](C)N[P@](=O)(CO[C@H](C)Cn1cnc2c(N)ncnc21)Oc1ccccc1,0.0271 µM (active),–
C/C=C(/C)C(=O)O[C@H]1C(C)=CC23C(=O)C(C=C(CO)[C@@H](O)[C@]12O)[C@H]1[C@@H](C[C@H]3C)C1(C)C (stereo not given in full),inactive,–

Compound,Potency,"activity, negative = inhibition"
COc1cc2nccc(Oc3ccc(NC(=O)C4(C(=O)Nc5ccc(F)cc5)CC4)cc3)c2cc1OC,15.2 µM (active),–
CCCCCCCCCCCCOCCOCCOCCOCCOCCOCCOCCOCCOCCO,5.41 µM (active),–
CCCN1C[C@H](C)[C@@H](O)[C@](C)(O)[C@@H](CC)OC(=O)[C@H](C)[C@@H](O[C@H]2C[C@@](C)(OC)[C@@H](O)[C@H](C)O2)C(C)[C@@H](O[C@@H]2O[C@H](C)C[C@H](N(C)C)[C@H]2O)[C@](C)(O)C[C@H]1C (stereo not given in full),inactive,–
C[C@]12CC[C@H](O)C[C@H]1CCC1C2CC[C@]2(C)[C@@H](c3ccc(=O)oc3)C[C@H]3O[C@]132 (stereo not given in full),4.82 µM (active),–
Cc1nnc2n1-c1sc(CCc3ccc(CC(C)C)cc3)cc1C(c1ccccc1Cl)=NC2C (stereo not given),24.1 µM (active),–
CC(=O)N1CCN(c2ccc(OC[C@H]3CO[C@](Cn4ccnc4)(c4ccc(Cl)cc4Cl)O3)cc2)CC1,7.64 µM (active),–
O=c1[nH]c(=O)n([C@H]2C[C@H](O)[C@@H](CO)O2)cc1C(F)(F)F,2.41 µM (active),–
C=CC(=O)Nc1cc(Nc2nccc(-c3cn(C)c4ccccc34)n2)c(OC)cc1N(C)CCN(C)C,30.4 µM (active),–
CC[C@@]1(O)C(=O)OCc2c1cc1n(c2=O)Cc2cc3c(CN(C)C)c(O)ccc3nc2-1,0.0857 µM (active),–
O=c1c(C2CC(c3ccc(-c4ccc(Br)cc4)cc3)Cc3ccccc32)c(O)sc2ccccc12 (stereo not given),6.07 µM (active),–
COC(=O)C[C@](O)(CCCC(C)(C)O)C(=O)O[C@@H]1C(OC)=C[C@]23CCCN2CCc2cc4c(cc2[C@H]13)OCO4,0.482 µM (active),–
O=C1CCc2ccc(OCCCCN3CCN(c4cccc(Cl)c4Cl)CC3)cc2N1,13.6 µM (active),–
COc1c(OCCCN2CCOCC2)ccc2c3n(c(=NC(=O)c4cnc(N)nc4)nc12)CCN3,–,-8.49% [at 11.2 µM] (inactive)
C=CC1(C)CC(=O)C2(O)C(C)(O1)C(OC(C)=O)C(OC(=O)CCN(C)C)C1C(C)(C)CCC(O)C12C (stereo not given),inactive,–
CCN(CC)CCNC(=O)c1c(C)[nH]c(/C=C2\C(=O)Nc3ccc(F)cc32)c1C,7.64 µM (active),–
CC(=O)Oc1ccccc1C(=O)Nc1ncc([N+](=O)[O-])s1,10.8 µM (active),–
O=C(Nc1ccc(Cl)cc1)Nc1ccc(Cl)c(C(F)(F)F)c1,10.8 µM (active),–
COc1ccc2cc1Oc1ccc(cc1)C[C@H]1c3c(cc4c(c3Oc3cc5c(cc3OC)CCN(C)[C@@H]5C2)OCO4)CCN1C,21.5 µM (active),–
CCN(CC)Cc1cc(Nc2ccnc3cc(Cl)ccc23)ccc1O,24.1 µM (active),–
CC(=O)[C@]1(O)Cc2c(O)c3c(c(O)c2[C@@H](O[C@H]2C[C@H](N)[C@H](O)[C@H](C)O2)C1)C(=O)c1ccccc1C3=O,2.15 µM (active),–

# — PubChem BioAssay AID1494156 (National Center for Advancing Translational Sciences (NCATS), 2020)
